# Compound activity from PubChem BioAssay.
# Shown are actives, neighbours in structure and some others; about 3.5% of the full set was active somewhere.
# MITF primary – human MITF inhibition, primary screen; inhibition, % at 2.6 µM; AlphaScreen MITF homodimerization, bead proximity signal; actives 0.91% (n = 650,000); in the data active means inhibition above about 50%;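 further: 0% = vehicle wells with protein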
# FBW7 activator – activators of human E3 ligase FBW7; AID 1259310; normalized activity (activation), % at 26.1 µM; AlphaScreen FBW7–phospho-cyclin E peptide binding, activator screen; Q969H0; actives 0.13% (n = 650,000); in the data active means normalized activity above about 1.9%;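 further: purified mutant Fbw7 with reduced substrate affinity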
# GPR151 ag – activators of human GPR151; actives 1% (n = 650,000); activation, % at 11.2 µM; Q8TDV0; PathHunter beta-arrestin GPR151 cells, luminescence; in the data active means activation above about 4.9%;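 further: 0% = median of compound wells and 100% = cells with positive control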
# Target sequence (Q8TDV0 whole entry, looked up): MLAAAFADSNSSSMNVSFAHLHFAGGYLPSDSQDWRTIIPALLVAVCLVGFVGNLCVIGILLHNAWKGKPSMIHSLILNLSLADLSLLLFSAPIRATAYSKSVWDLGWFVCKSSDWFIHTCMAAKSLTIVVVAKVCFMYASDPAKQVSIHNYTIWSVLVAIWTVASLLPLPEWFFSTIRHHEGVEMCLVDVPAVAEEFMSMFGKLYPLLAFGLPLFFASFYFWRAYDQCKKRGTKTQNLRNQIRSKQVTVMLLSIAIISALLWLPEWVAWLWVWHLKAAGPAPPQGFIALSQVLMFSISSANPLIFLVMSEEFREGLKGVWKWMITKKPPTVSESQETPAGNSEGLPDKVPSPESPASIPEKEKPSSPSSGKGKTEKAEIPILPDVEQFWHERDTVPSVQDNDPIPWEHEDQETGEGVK
# TEAD-YAP inh – TEAD-YAP interaction inhibition. inhibition, % at 9.12 µM. actives 1.4% (n = 640,000). HEK-TIYL cells, TEAD-Gal4/YAP UAS-luciferase luminescence; in the data active means inhibition above about 32%;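 further: 0% = median of test compound wells and 100% = reference inhibitor wells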
# GPR151 confirm – confirmation of human GPR151 activators | activation, % at 11.2 µM | shares compounds with GPR151 ag | AID 1508609 | 6,700 tested, under 10 active | GPR151 PathHunter beta-arrestin cells, luminescence, 90 min; % of EA-reagent control over plate median;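 active means mean percent activation across replicates above the confirmation screen cutoff of 4.91%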
# GPR119 counter – GPR119 activation, counter-screen for GPR151 activators. shares compounds with GPR151 ag. GPR119 PathHunter beta-arrestin cells, luminescence, 90 min; 0 = compound-well median, 100 = enzyme-acceptor control. activation, % at 11.2 µM. actives 0.3% (n = 6,700). AID 1508611;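 active means mean percent activation in the counterscreen above 29.09%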;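 further: counterscreen on off-target GPR119 to flag nonselective hits from the GPR151 activator screen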
# Starred values were filed as active, the others as inactive; . = no result given.
SMILES,MITF primary,FBW7 activator,GPR151 ag,TEAD-YAP inh,GPR151 confirm,GPR119 counter
CCC1CN(CCC(=O)NCCc2nc3ccccc3[nH]2)Cc2cc(OC)ccc2O1 (stereo not drawn),-3,0,7.0*,8,0,1
COc1ccc(-c2nc3ncnc(NCCO)c3[nH]2)cc1,9,0,1,-1,.,.
COc1ccccc1N(C(=O)c1csnn1)C(C(=O)NC(C)(C)C)c1ccccc1 (stereo not drawn),17,0,-1,1,.,.
COc1cc(Nc2nc(NCc3cccnc3)nc3c2ncn3CCN2CCCC2=O)cc(OC)c1OC,-4,0,5.0*,-4,0,-7
C=CCNC(=O)c1ccc(-c2cnn(-c3ccc(C(C)C)cc3)c2)nc1,5,1,2,6,.,.
CCn1c(C(=O)O)c(CC(=O)Nc2cc(Cl)ccc2OC)c2ccccc21,-1,0,5.4*,2,-1,-11
Cc1ccc(C(=O)NCCc2ccccc2)o1,7,0,1,-62,.,.
Cc1ccc(/C=C2\C(=O)NC(=O)N(c3cccc(Br)c3)C2=O)cc1[N+](=O)[O-],-4,0,5.1*,8,0,12
COc1ccc(CC(=O)Nc2nccs2)cc1OC,1,0,4,8,.,.
CC(=O)Nc1ccc(C(C(F)(F)F)(C(F)(F)F)C(F)(F)F)cc1[N+](=O)[O-],3,0,5.0*,-8,0,-5
COCCn1c(SCC(=O)N2CC(=O)Nc3ccccc32)nnc1-c1ccoc1C,0,0,7.6*,-14,1,5
CCOc1ccc(S(=O)(=O)Nc2cc(F)ccc2F)c2cccnc12,-17,0,0,-8,.,.
Cc1cccc2cc(CN(Cc3ccco3)Cc3nnnn3C(C)(C)C)c(=O)[nH]c12,3,0,6.2*,2,0,2
O=C(COc1ccc(Cl)cc1Cl)Nc1cc(-c2ccccc2)nn1CCO,4,0,5.9*,4,0,10
O=C(O)C1C2CCC(O2)C1C(=O)Nc1ccc2c(c1)OCCO2 (stereo not drawn),5,0,-1,8,.,.
Cc1cc(NCc2nc3ccccc3[nH]2)nc(-c2ccc(C(=O)NC3CC3)cc2)n1,10,0,5.1*,-11,0,2
O=C(Cc1c(O)c2ccccc2[nH]c1=O)NCc1ccccn1,16,0,5.6*,4,0,6
CCOC(=O)C1=[N+]([O-])OC(C(=O)OCC)C1CC(C)=O (stereo not drawn),48,0,-1,-4,.,.
CCCNC(=O)c1ccc2c(c1)ncn2-c1cccc(Cl)c1,-5,0,-1,-24,.,.
COc1ccc(CN2CCN(S(=O)(=O)c3ccc4ccccc4c3)CC2)cc1OC,44,0,-1,6,.,.
Cc1ccc(Sc2ccc3noc4c3c2C(=O)c2ccccc2-4)cc1,9,0,11*,1,-1,-14
NNC(=O)CCN1CCN(Cc2ccc3c(c2)OCO3)CC1,-8,0,8.5*,-4,1,-8
C=CCc1ccccc1OCCCCNCCCOC,24,0,1,2,.,.
COc1cc2oc(=O)cc(C)c2cc1OC,6,0,0,5,.,.
COc1ccc(Nc2nc(C)cc(C)n2)cc1,4,0,-2,-37,.,.
SMILES,MITF primary,FBW7 activator,GPR151 ag,TEAD-YAP inh,GPR151 confirm,GPR119 counter
O=C1/C(=C\c2ccc(-c3ccc(Cl)cc3)o2)Sc2ccccc21,10,0,8.4*,-9,0,0
CCn1nccc1C(=O)N(Cc1ccccc1)c1nc2c(F)cc(F)cc2s1,11,1,0,-7,.,.
COc1cccc(OC)c1C(=O)Nc1nc2c(s1)CCCC2,9,1,1,-33,.,.
Cc1ccc(-c2csc3nnc(SCC(=O)NC(N)=O)n23)cc1,7,0,6.3*,1,3,-3
Cc1cccc(-c2cn[nH]c2C2CCCN(Cc3cccnc3)C2)c1 (stereo not drawn),7,1,0,-1,.,.
COc1ccccc1OCC(=O)Nc1nc(-c2cccs2)c(NC(C)=O)s1,3,0,14*,11,1,11
N#Cc1c(NC(=O)c2ccccc2)sc(N)c1-c1ccc(Cl)cc1,10,0,0,0,.,.
CCOc1cc(C(=O)NCc2ccccc2)ccc1OC,-6,0,14*,1,0,-8
Cc1ccc(C(=O)CCC(=O)Nc2ccccc2)cc1,5,0,-1,11,.,.
CC(C)(NC(=O)c1ccccc1C(=O)NCCc1ccccc1)C(=O)NCCc1ccccc1,0,0,0,-8,.,.
O=C(Nc1c2c(nn1-c1cccc(Cl)c1)CSC2)c1ccc(Cl)cc1,9,0,2,-4,.,.
O=C(NC(C(=O)N1CCCC1C(=O)O)=C1CCCCC1)c1ccccc1 (stereo not drawn),8,0,0,-10,.,.
NC(=O)c1c(NC(=O)CCSc2ccc(F)cc2)sc2c1CCCC2,8,0,7.1*,1,0,4
COc1ccc(-c2cc(C(=O)NN)c3cc(Br)ccc3n2)cc1,12,0,5.0*,1,-1,-7
COC(=O)C1=C(NC(=O)COc2ccc(Cl)cc2)CCS1,-4,0,6.1*,4,-1,-1
Cc1ccc2cc3c(nc2c1C)OCCN(C(=O)c1ccco1)C3,16,0,5.7*,6,0,-5
COCCNC(=O)c1ccc(C)c(S(=O)(=O)Nc2cccc(C)c2)c1,4,0,0,-2,.,.
CCOC(=O)N1CCN(C(c2ccccn2)c2c(O)cc(C)n(CC)c2=O)CC1 (stereo not drawn),-15,0,1,-7,.,.
O=C1NC2(CCN(Cc3ccc4nccnc4c3)CC2)Oc2ccccc21,-5,0,5.0*,4,-1,-12
Cc1cc(S(=O)(=O)N2CCN(c3ccc(F)cc3)CC2)c(Cl)cc1Cl,5,0,5.3*,-11,1,5
CC(C)CCN1C(=O)C(C)(C)COc2cc(NC(=O)c3ccc4c(c3)OCO4)ccc21,9,0,5.6*,-10,3,2
O=C(NCc1cccc(C(F)(F)F)c1)c1cnc(-c2ccccc2)s1,1,0,7.6*,14,-1,-4
Cc1c(CNC2CCCCCCC2)c(C(=O)O)c(C)n1Cc1ccc(F)cc1,12,0,0,0,.,.
CCOC(CCn1c(SC(CC)C(=O)NCc2cccnc2)nc2ccccc2c1=O)OCC (stereo not drawn),-7,0,7.0*,3,-2,-18
